Laboratory results as given in PubChem BioAssay (Tox21).
Values without a mark were called inactive. Results filed as inconclusive are left out. Where a call stands in place of a potency, no number is given. Active and inactive are the calls of the source. Unless noted, calls follow the shape of the full dose curve.

Key:
[1] = Nuclear factor erythroid 2-related factor 2/antioxidant responsive element (Nrf2/ARE) small molecule agonists: luciferase reporter gene qHTS assay in human keratinocytes (AID 1919969); also: nearly all actives have a fitted effect of over 35% in size; also: potency is read from the fitted curve at half-maximal effect
[2] = target: Gonadotropin-releasing hormone receptor (Homo sapiens) (UniProt P30968); test: Human gonadotropin-releasing hormone receptor (GnRHR) small molecule agonists, calcium flux assay in GnRHR-HEK293 cells (AID 1920063); also: nearly all actives have a fitted effect of over 35% in size
Gonadotropin-releasing hormone receptor (Homo sapiens), sequence (P30968 whole entry, looked up): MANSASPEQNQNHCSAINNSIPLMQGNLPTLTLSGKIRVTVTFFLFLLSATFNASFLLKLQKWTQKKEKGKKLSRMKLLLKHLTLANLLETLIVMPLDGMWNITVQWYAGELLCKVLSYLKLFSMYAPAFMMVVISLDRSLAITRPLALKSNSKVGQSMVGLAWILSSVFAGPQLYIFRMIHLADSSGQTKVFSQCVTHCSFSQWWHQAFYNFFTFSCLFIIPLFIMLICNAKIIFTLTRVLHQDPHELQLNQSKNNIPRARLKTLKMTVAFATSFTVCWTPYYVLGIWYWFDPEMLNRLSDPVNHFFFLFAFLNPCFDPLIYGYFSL
Summary of the method: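 Calcium-dye fluorescence, Ex/Em=480/540, recorded every 1 sec over 3 min after compound addition to GnRHR-HEK293 cells. Cells had been seeded 18 hours earlier and dye-loaded for 1 hour at 37 C. Fifteen concentrations, triplicates.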

[3] = target: KiSS-1 receptor (Homo sapiens) (UniProt Q969F8); test: Human kisspeptin (KISS1R) small molecule agonists, calcium flux assay in KISS1R-HEK293 cells (AID 1920064; active = well fitted activation curve with a large enough effect in the repeat runs)
KiSS-1 receptor (Homo sapiens), sequence (Q969F8 whole entry, looked up): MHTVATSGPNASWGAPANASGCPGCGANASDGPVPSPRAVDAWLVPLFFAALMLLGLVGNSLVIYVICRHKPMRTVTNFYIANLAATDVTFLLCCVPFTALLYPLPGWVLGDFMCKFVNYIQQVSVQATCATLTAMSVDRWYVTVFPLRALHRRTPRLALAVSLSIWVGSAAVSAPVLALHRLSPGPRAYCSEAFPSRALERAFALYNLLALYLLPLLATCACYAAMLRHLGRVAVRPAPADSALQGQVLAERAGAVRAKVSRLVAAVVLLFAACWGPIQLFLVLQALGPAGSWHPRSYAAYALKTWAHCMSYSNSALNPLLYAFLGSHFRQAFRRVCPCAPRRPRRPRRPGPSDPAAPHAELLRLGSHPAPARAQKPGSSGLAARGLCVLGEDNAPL
Summary of the method: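 Calcium flux read-out: kinetic fluorescence at Ex/Em=480/540, 1 s intervals over 3 min, after pin-tool compound addition to dye-loaded KISS1R-HEK293 cells. Fifteen concentrations, triplicates.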

[4] = G protein-coupled receptor (GPCR) small molecule agonists, calcium flux assay: HEK293 wild type cell line counter screen (AID 1920065)
Summary of the method: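 Agonist mode; 18 h seeding at 37 C, 1 h dye load at 37 C; compounds pinned from DMSO, ATP as positive control; kinetic fluorescence 480/540 nm, 3 min, 1 s reads; 15 concentrations, triplicate.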

[5] = p53 small molecule agonists, cell-based qHTS assay with human liver microsomes (AID 1963577)
Summary of the method: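 p53RE-bla reporter cells were pre-incubated 5 h at 37 C, then treated with compounds plus human liver microsomes (0.5 mg/mL final) and NADPH (0.5 mg/mL final) for 16 h at 37 C. Beta-lactamase activity was read by LiveBLAzer fluorescence after 2 h at room temperature.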

[6] = p53 small molecule agonists, cell-based qHTS assay with rat liver microsomes (AID 1963578)
Summary of the method: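 p53RE-bla cells were exposed to compounds together with rat liver microsomes (0.5 mg/mL final) and NADPH (0.5 mg/mL final) for 16 h at 37 C, then read by LiveBLAzer beta-lactamase fluorescence after 2 h at room temperature.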

[7] = p53 small molecule agonists, cell-based qHTS assay with human liver microsomes: qHTS cell viability counter screen (AID 1963579); also: nearly all actives have a fitted effect of over 45% in size
Summary of the method: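 p53RE-bla cells (4,000/well) were pre-incubated 5 h at 37 C, then given compounds in DMSO plus human liver microsomes (0.5 mg/mL final) and NADPH (0.5 mg/mL final) for 16 h at 37 C. Viability was read by CellTiter-Glo luminescence.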

[8] = p53 small molecule agonists, cell-based qHTS assay with rat liver microsomes: qHTS cell viability counter screen (AID 1963580); also: nearly all actives have a fitted effect of over 45% in size; also: potency is read from the fitted curve at half-maximal effect
Summary of the method: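 Cytotoxicity counter screen: intracellular ATP measured by CellTiter-Glo luminescence in the same wells as the beta-lactamase reporter read, on HCT-116 p53RE-bla cells exposed 16 h at 37 C to compounds with rat liver microsomes and NADPH, each 0.5 mg/mL final.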

[9] = p53 small molecule agonists, cell-based qHTS assay: qHTS cell viability counter screen (AID 1963581); also: nearly all actives have a fitted effect of over 45% in size; also: potency is read from the fitted curve at half-maximal effect
Summary of the method: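 Cytotoxicity read-out: ATP-based luminescence (CellTiter-Glo, 30 min RT) measured in the same wells as the p53 reporter assay, HCT-116 p53RE-bla cells, 16 h compound exposure at 37 C.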

[10] = target: 5-hydroxytryptamine receptor 2A (Homo sapiens) (UniProt P28223); test: 5-hydroxytryptamine receptor 2A (HTR2A) small molecule agonists, cell-based qHTS assay (AID 1963587); also: nearly all actives have a fitted effect of over 30% in size
5-hydroxytryptamine receptor 2A (Homo sapiens), sequence (P28223 whole entry, looked up): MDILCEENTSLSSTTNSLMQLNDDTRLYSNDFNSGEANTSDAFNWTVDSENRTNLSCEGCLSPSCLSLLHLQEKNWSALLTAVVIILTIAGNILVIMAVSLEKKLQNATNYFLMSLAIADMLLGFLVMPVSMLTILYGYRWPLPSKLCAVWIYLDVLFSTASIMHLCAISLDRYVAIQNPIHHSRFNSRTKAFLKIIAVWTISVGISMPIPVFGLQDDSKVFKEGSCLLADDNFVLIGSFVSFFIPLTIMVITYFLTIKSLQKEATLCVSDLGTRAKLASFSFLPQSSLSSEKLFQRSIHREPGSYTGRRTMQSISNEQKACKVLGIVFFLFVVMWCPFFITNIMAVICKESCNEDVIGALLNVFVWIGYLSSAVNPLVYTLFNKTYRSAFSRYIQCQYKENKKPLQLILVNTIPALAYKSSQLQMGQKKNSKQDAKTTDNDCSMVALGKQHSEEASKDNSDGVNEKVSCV
Summary of the method: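 CHO cells stably expressing human HTR2A, plated 18 h, loaded with calcium dye 1 h at 37 C. Agonist mode: compounds added and intracellular calcium fluorescence recorded kinetically for 2 min at 1 sec intervals.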

[11] = target: Muscarinic acetylcholine receptor M1 (Homo sapiens) (UniProt P11229); test: Cholinergic receptor muscarinic 1 (CHRM1) small molecule antagonists, cell-based qHTS assay (AID 1963588); also: nearly all actives have a fitted effect of over 40% in size
Muscarinic acetylcholine receptor M1 (Homo sapiens), sequence (P11229 whole entry, looked up): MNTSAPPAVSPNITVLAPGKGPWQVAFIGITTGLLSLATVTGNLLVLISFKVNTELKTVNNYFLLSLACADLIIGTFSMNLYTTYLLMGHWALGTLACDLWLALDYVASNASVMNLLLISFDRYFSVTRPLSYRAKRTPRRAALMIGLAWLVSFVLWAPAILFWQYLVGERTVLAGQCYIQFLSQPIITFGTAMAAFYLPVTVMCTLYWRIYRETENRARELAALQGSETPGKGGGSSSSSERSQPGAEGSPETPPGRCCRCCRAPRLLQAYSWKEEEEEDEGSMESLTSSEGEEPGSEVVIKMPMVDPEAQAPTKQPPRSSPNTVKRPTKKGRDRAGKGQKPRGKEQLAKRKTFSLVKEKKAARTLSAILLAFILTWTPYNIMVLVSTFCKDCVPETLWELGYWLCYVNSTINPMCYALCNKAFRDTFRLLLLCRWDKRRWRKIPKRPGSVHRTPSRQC
Summary of the method: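 Compounds were tested at 15 concentrations in three independent runs. Dye-loaded CHRM1-CHO cells were exposed 5 min at room temperature before stimulation by acetylcholine added at 50nM. Intracellular calcium was read kinetically on FDSS for 3 min.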

[12] = target: Muscarinic acetylcholine receptor M1 (Homo sapiens) (UniProt P11229); test: Cholinergic receptor muscarinic 1 (CHRM1) small molecule agonists, cell-based qHTS assay (AID 1963589); also: nearly all actives have a fitted effect of over 35% in size
Summary of the method: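 Calcium flux read-out: kinetic fluorescence at 1 sec intervals after pin-tool compound addition to dye-loaded CHRM1-CHO cells (human M1). Agonist mode; 15 concentrations tested in triplicate independent runs.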

[13] = cAMP Responsive Elements (CRE) small molecule agonists, cell-based qHTS assay (AID 1963590)
Summary of the method: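 Beta-lactamase reporter readout: LiveBLAzer B/G FRET substrate, 2 h at room temperature, added after 3 h compound treatment of CRE-bla HEK 293T cells at 37 C/5% CO2.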

[14] = cAMP Responsive Elements (CRE) small molecule antagonists, cell-based qHTS assay (AID 1963591; active = well fitted inhibition curve with a large enough effect in the signal ratio in the repeat runs, not every such curve was filed as active; the % refers to the signal ratio)
Summary of the method: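 HEK293T CRE-bla; 18 h preincubation; compound pin-transfer; NKH477 0.25 uM final, 3 h, 37 C; LiveBLAzer FRET substrate 2 h RT.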

[15] = target: Beta-2 adrenergic receptor (Homo sapiens) (UniProt P07550); test: Adrenergic beta2 receptor (ADRB2) small molecule antagonists, cell-based qHTS assay (AID 1963592); also: series mostly up to about 92 µM; nearly all actives have a fitted effect of over 50% in size
Beta-2 adrenergic receptor (Homo sapiens), sequence (P07550 whole entry, looked up): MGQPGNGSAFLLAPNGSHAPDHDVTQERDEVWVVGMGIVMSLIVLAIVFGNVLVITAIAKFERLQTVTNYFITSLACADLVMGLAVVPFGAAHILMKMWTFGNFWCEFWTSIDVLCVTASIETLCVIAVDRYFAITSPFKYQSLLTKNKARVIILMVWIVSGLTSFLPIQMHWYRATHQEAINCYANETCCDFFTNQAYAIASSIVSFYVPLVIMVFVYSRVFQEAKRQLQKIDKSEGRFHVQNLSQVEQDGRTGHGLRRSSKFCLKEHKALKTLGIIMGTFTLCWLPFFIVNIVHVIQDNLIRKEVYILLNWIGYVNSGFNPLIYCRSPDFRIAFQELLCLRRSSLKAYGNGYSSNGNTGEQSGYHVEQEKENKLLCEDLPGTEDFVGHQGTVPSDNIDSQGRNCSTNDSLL
Summary of the method: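 Assay format: CHO-ADRB2 cells, 18-20hr seeding at 37C/5% CO2, then compound plus 1nM isoproterenol agonist mix for 0.5hr RT. Homogeneous time-resolved fluorescence cAMP detection after 1hr, expressed as 665/615 nm ratio.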

[16] = target: Beta-2 adrenergic receptor (Homo sapiens) (UniProt P07550); test: Adrenergic beta2 receptor (ADRB2) small molecule agonists, cell-based qHTS assay (AID 1963593);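 also: CHO cells stably overexpressing human ADRB2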
Summary of the method: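 CHO cells stably over-expressing ADRB2 were plated overnight at 37C, then dosed with compounds plus a stimulation mix containing 100uM IBMX and 25uM Ro-20-1724 for 0.5hr at room temperature. cAMP was measured by HTRF competition, 1hr.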

[17] = target: D(2) dopamine receptor (Homo sapiens) (UniProt P14416); test: Dopamine D2 receptor (DRD2) small molecule agonists, cell-based qHTS assay (AID 1963594); also: nearly all actives have a fitted effect of over 35% in size
D(2) dopamine receptor (Homo sapiens), sequence (P14416 whole entry, looked up): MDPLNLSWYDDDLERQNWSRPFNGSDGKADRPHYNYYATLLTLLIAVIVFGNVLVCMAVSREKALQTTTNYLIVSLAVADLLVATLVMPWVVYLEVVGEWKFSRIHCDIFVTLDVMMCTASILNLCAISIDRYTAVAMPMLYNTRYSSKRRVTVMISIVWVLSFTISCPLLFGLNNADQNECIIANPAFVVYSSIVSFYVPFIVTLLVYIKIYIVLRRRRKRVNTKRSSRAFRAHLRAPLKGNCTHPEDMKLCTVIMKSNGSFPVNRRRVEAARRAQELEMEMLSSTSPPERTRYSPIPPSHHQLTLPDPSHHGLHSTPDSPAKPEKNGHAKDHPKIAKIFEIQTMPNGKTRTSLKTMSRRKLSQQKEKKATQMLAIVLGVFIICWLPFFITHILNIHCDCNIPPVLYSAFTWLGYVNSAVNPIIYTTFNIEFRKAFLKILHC
Summary of the method: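 HEK293 cells stably expressing human DRD2, pre-treated with PDE inhibitor Ro20-1724 (0.1 mM final) and compound 10 min at room temperature, then stimulated with NKH477 (200nM […]) for 30 min. cAMP read by HTRF (665/620 nm).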

[18] = target: D(2) dopamine receptor (Homo sapiens) (UniProt P14416); test: Dopamine D2 receptor (DRD2) small molecule antagonists, cell-based qHTS assay (AID 1963595; active = well fitted inhibition curve with a large enough effect in the signal ratio in the repeat runs, with a control signal flat; the % refers to the signal ratio)
Summary of the method: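 HEK293 cells stably expressing DRD2, preincubated with 0.1 mM Ro20-1724 and compounds 10 min, were stimulated with 200 nM NKH477 plus 12 nM quinpirole for 30 min at room temperature; cAMP measured by HTRF (665/620 nm).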

[19] = p53 small molecule agonists, cell-based qHTS assay (AID 1963582; active = well fitted activation curve with a large enough effect in the signal ratio in the repeat runs, not every such curve was filed as active; the % refers to the signal ratio)
Summary of the method: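 Fluorescence intensity read-out of a beta-lactamase reporter under a p53 response element. Cells were exposed to DMSO-dissolved compounds for 16 h at 37 C, then developed with FRET substrate for 2 h at RT.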

[20] = target: 5-hydroxytryptamine receptor 2A (Homo sapiens) (UniProt P28223); test: 5-hydroxytryptamine receptor 2A (HTR2A) small molecule antagonists, cell-based qHTS assay (AID 1963586); also: nearly all actives have a fitted effect of over 45% in size; also: potency is read from the fitted curve at half-maximal effect
Summary of the method: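 CHO cells stably expressing human HTR2A were plated for 18 h at 37 C, then loaded with calcium dye for 1 h. Compounds were preincubated 5 min at room temperature before DOI (4 nM solution) was added. Kinetic fluorescence was read for 3 min.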

Structure (SMILES) | Potency [1] | Potency [2] | Potency [3] | Potency [4] | Potency [5] | Potency [6] | Potency [7] | Potency [8] | Potency [9] | Potency [10] | Potency [11] | Potency [12] | Potency [13] | Potency [14] | Potency [15] | Potency [16] | Potency [17] | Potency [18] | Potency [19] | Potency [20]
COc1ccc(-c2cc(=S)ss2)cc1 | 33.5 µM (active) | inactive | inactive | inactive | inactive | inactive | inactive | inactive | inactive | inactive | inactive | inactive | inactive | inactive | inactive | inactive | inactive | inactive |  | 
COc1ccc(N=Nc2cc(C)c(N=Nc3ccc(S(=O)(=O)O)cc3)cc2OC)cc1 | inactive | inactive | inactive | inactive | inactive | inactive | inactive |  | inactive | inactive | inactive | inactive | inactive |  |  |  | inactive | inactive | inactive | inactive
Oc1cccc(-c2c3nc(c(-c4cccc(O)c4)c4ccc([nH]4)c(-c4cccc(O)c4)c4nc(c(-c5cccc(O)c5)c5ccc2[nH]5)CC4)C=C3)c1 | inactive | inactive | inactive | inactive | inactive | inactive | inactive | inactive |  |  | inactive | inactive | inactive | inactive |  |  |  |  |  | 
Nc1ccc(N)c2c1C(=O)c1ccccc1C2=O | inactive | inactive | inactive | inactive | inactive | inactive | inactive | inactive | inactive |  | inactive | inactive | inactive |  |  |  |  |  |  | 
Oc1cccc2c(O)cccc12 | 27.3 µM (active) | inactive | inactive | inactive | inactive | inactive |  | 32.4 µM (active) | inactive | inactive | inactive | inactive | inactive | inactive |  |  | inactive | inactive |  | inactive
CC1=NN(c2cc(S(=O)(=O)O)ccc2Cl)C(=O)C1N=Nc1ccccc1 (configuration not stated) | inactive | inactive | inactive | inactive | inactive | inactive |  | inactive | inactive | inactive | inactive | inactive | inactive | inactive | inactive |  | inactive | inactive | inactive | inactive
O=[N+]([O-])c1ccc(O)cc1 | inactive | inactive | inactive | inactive | inactive | inactive | inactive |  |  | inactive | inactive | inactive | inactive | inactive | inactive |  | inactive |  | inactive | inactive
C#C[C@]1(O)CC[C@H]2[C@@H]3CCc4cc(OC5CCCC5)ccc4[C@H]3CC[C@@]21C | inactive | inactive | inactive | inactive | inactive | inactive |  | inactive | inactive | inactive | inactive | inactive |  | inactive | inactive | inactive | inactive |  | inactive | inactive
O=C(Nc1cccc([N+](=O)[O-])c1)c1cc2ccccc2cc1O | 61.1 µM (active) | inactive | inactive | inactive | inactive | inactive |  | inactive | inactive | inactive | inactive | inactive |  |  | inactive |  | inactive | inactive |  | 
CN(C)c1ccc(N=Nc2ccccc2C(=O)O)cc1 | 61.1 µM (active) | inactive | inactive | inactive | inactive | inactive |  | inactive |  | inactive | inactive | inactive |  |  | inactive |  | inactive | inactive |  | inactive
COC(=O)Nc1nc2ccc(C(=O)c3cccs3)cc2[nH]1 | 2.66 µM (active) | inactive | inactive | inactive | inactive | inactive |  | inactive |  |  |  |  |  | inactive | inactive |  | inactive | inactive |  | 
CCCCCc1ccc(O)cc1 | 34.4 µM (active) | inactive | inactive | inactive | inactive | inactive | inactive |  | inactive |  |  |  | inactive | inactive | inactive | inactive | inactive | inactive | inactive | inactive
COc1cc(C=C2CCC/C(=C\c3ccc(O)c(OC)c3)C2=O)ccc1O | 6.68 µM (active) | inactive | inactive | inactive | inactive | inactive |  |  | 14.1 µM (active) |  | inactive | inactive |  |  | inactive | inactive | inactive | inactive | inactive | 18.3 µM (active)
Cc1oc2c(NC(=O)c3c(Cl)cccc3Cl)cccc2c1C(C)(C)O | inactive | inactive | inactive | inactive | inactive | inactive | inactive |  | inactive | inactive | inactive |  | inactive | inactive | inactive |  | inactive | inactive | inactive | inactive
